Only some compounds are listed: those with a hit (about 1.1% of all), similar ones and a draw of the others.
Vaccinia Venus: inhibitors of vaccinia virus (Venus reporter) | Vaccinia virus Venus reporter expression, fluorescence | Potency, µM (titrated, usually from 36.5 µM), inactives show top-dose activity change, negative = inhibition, most hits filed as inhibitors | actives 0.46% (n = 330,000) | AID 720580; calls by dose curve; tested in A549 cells; also: nearly all actives have a fitted effect of over 30% in size
Vaccinia mCherry: inhibitors of vaccinia virus infection (mCherry reporter signal); Vaccinia virus mCherry reporter infection, fluorescence; Potency, µM (top dose mostly 36.5 µM), for inactives: top-dose activity change, negative = inhibition, hits mostly inhibitors; actives 0.63% (n = 310,000); AID 720579; calls by dose curve; tested in A549 cells; also: nearly all actives have a fitted effect of over 35% in size
AmpC inh detg: AmpC beta-lactamase inhibition with detergent present. P00811. AmpC hydrolysis of nitrocefin, absorbance 480 nm, 0.01% Triton. Potency, µM (titrated, usually from 114 µM), without a hit: top-dose activity change, negative = inhibition, hits mostly inhibitors. actives 0.041% (n = 370,000). AID 485294;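 also: 0% = no-compound wells and -100% = no-enzyme wells; nearly all actives have a fitted effect of over 25% in size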
Target sequence (P00811 whole entry, looked up): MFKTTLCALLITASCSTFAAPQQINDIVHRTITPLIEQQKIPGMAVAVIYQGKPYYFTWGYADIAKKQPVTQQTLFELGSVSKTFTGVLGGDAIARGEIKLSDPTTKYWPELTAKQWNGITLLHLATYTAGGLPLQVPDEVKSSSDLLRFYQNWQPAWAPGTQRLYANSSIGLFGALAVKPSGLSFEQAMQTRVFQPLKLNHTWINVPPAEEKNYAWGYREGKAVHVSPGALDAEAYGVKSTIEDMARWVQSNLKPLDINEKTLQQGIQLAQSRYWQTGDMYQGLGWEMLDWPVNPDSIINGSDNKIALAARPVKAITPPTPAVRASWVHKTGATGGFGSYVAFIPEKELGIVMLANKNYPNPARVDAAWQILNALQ
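20 mM phosphate pH 7.0 + 0.01% (detergent screen) or 0.0001% Triton X-100; 5.3 nM AmpC reagent; cpd preinc 15 min RT; nitrocefin (800 uM stock) to start; A480 q20 s × 4 min; Activity was normalised to no-enzyme and no-compound control wells.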
AmpC no deterg: AmpC beta-lactamase inhibition without detergent | P00811 | AmpC nitrocefin hydrolysis, absorbance 480 nm, 0.0001% Triton | Potency, µM (series often up to 57.1 µM), for inactives: at the highest dose activity change, negative = inhibition, usual class: inhibitors | actives 0.52% (n = 330,000);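 also: plate controls were no compound for no effect and no enzyme for full effect; nearly all actives have a fitted effect of over 20% in size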
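20 mM phosphate pH 7.0 + 0.01% (detergent screen) or 0.0001% Triton X-100; 5.3 nM AmpC reagent; cpd preinc 15 min RT; nitrocefin (800 uM stock) to start; A480 q20 s × 4 min; Activity was normalised to no-enzyme and no-compound control wells.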
* marks the source's active call; other numbers are inactive results; i = inactive; ? = inconclusive; · = no result shown; [ ] = remark or other dose. Unless noted, calls follow the shape of the dose curve; as a rule, active = well fitted curve in the direction sought with a large enough effect; inconclusive = small, poorly fitted or top-dose-only effect, or another doubt; inactive = no such curve, though single readings can be large; an effect the other way counts as inactive or inconclusive. Unless noted, % is scaled to controls: 0 for no effect and ±100 for the full control effect; potency is read from the fitted curve at half-maximal effect.

SMILES	Vaccinia Venus	Vaccinia mCherry	AmpC inh detg	AmpC no deterg
CC(OC(=O)CNS(=O)(=O)c1ccc2ccccc2c1)C(=O)N(C)c1ccccc1 (stereo not drawn)	-24%	?	0%	73%
Cc1ccc2nc(-c3ccccc3C)c(CN(CC3CCCO3)C(=O)c3cccs3)cc2c1 (stereo not drawn)	-9%	-3%	·	·
Nc1cccc(/C=C2\C=Cc3ccccc32)c1	-12%	-13%	·	·
CCOC(=O)c1ccc([N+](=O)[O-])c(CS(=O)(=O)c2ccc(Cl)cc2)c1	·	·	0%	-41%
COc1ccccc1-c1ccnc(-n2ncc(C(=O)NCc3cccc(C)n3)c2C)n1	6%	-12%	·	·
CC(=O)c1ccc(F)c(-c2cc(C)cc3c2OC(CNC(=O)c2csc(C)n2)C3)c1 (stereo not drawn)	-15%	-19%	·	·
COCC(=O)Nc1cc(C(=O)N2CCN(c3ccccc3)CC2C)c2c(c1)nc(-c1ccncc1)n2C (stereo not drawn)	4%	-6%	·	·
CCC(=O)N1CCN(c2ccccc2NC(=O)c2ccc([N+](=O)[O-])o2)CC1	-23%	?	-4%	13%
C#CCn1c(S(=O)(=O)Cc2ccccc2Cl)nc(-c2ccccc2)c1-c1ccccc1	·	·	2%	4.5µM*
N#Cc1c(Br)n(C2OC(CO)C(O)C2O)c2ncnc(N)c12 (stereo not drawn)	13µM*	?	·	·
N=c1n(Cc2ccc(Cl)cc2)c2ccccc2n1CC(O)COc1ccccc1 (stereo not drawn)	?	28µM*	?	17%
CCOc1ccc2nc(NC(=O)C(NS(=O)(=O)c3cccc4nsnc34)C(C)C)sc2c1 (stereo not drawn)	?	7.9µM*	?	-23%
COC1C(O)C(C)OC(OC2CCC3(C)C(CCC4C3C(O)CC3(C)C(C5=CC(=O)OC5)CCC43O)C2)C1O (stereo not drawn)	0.35µM*	0.25µM*	·	·
Cc1cnc(C)c(-c2cc(F)cc3c2OC(CNC(=O)Cc2ccccc2C)C3)n1 (stereo not drawn)	5%	-10%	·	·
Cc1oc(-c2ccccc2NC(=O)c2ccccn2)nc1CNC(=O)c1ccc(Oc2ccccc2)o1	-6%	-11%	·	·
CC(C)c1ccc(S(=O)(=O)/N=C2/C=CC(=O)c3ccccc32)cc1	·	·	0%	28µM*
COc1ccc(Cc2nnc(N/N=C/c3ccc(Br)cc3)[nH]c2=O)cc1OC	-6%[7.34 µM]	-10%[7.34 µM]	-6%	-24%
COC(=O)C1=C(C(=O)OC)[C@@H]2N(C)c3ccc(OC)cc3[C@@]23C[C@@H](C(=O)OC)N(C(=O)c2ccc(Br)cc2)C3=N1	11µM*	?	1%	118%
Cc1ccnn1CC(=O)N1CCOc2c(cc(-c3csc4ccccc34)cc2OC2CCOC2)C1 (stereo not drawn)	-2%	-7%	·	·
CC(C)C(=O)N1CCN(c2ccccc2NC(=O)c2ccc([N+](=O)[O-])o2)CC1	?	11µM*	-1%	21%
COc1cc(=O)n2c(c1C(=O)NCc1ccc3c(c1)OCO3)CCN(C(=O)c1cccc(F)c1)CC2	0%	-6%	·	·
OCC1OC(n2ccc3c(NO)ncnc32)C(O)C1O (stereo not drawn)	1.1µM*	?	·	·
CC(=NNC(=S)N(Cc1ccccn1)Cc1ccccn1)c1cnccn1	3.5µM*	1.4µM*	·	·
C/C(=N\NC(=O)C1COc2ccccc2O1)c1ccc(C)o1 (stereo not drawn)	-15%	-16%	?	-36%
O=C(c1ccccc1)C(CN1CCCC1)c1ccccc1 (stereo not drawn)	16µM*	?	2%	-8%
SMILES	Vaccinia Venus	Vaccinia mCherry	AmpC inh detg	AmpC no deterg
S=C(NN=C(c1ccccc1)c1ccccn1)N(Cc1ccccn1)Cc1ccccn1	?	2.5µM*	·	·
O=C(Nc1ccc(N2CCN(Cc3ccccc3F)CC2)cc1)c1ccccc1[N+](=O)[O-]	-23%	-23%	3%	-3%
C[C@@H]1O[C@@H](O[C@H]2C[C@@H](O)[C@]3(CO)[C@@H]4C(CC[C@]3(O)C2)[C@@]2(O)CC[C@H](C3COC(=O)C3)[C@@]2(C)C[C@H]4O)[C@H](O)[C@H](O)[C@H]1O (stereo partly drawn)	1.8µM*	?	-13%	-48%
CC(OC(=O)COc1ccc(Nc2ccccc2)cc1)C(=O)N(C)c1ccccc1 (stereo not drawn)	-3%	-7%	4%	40µM*
CC(C)(C)C(=O)N1CCN(c2ccc(NC(=O)c3ccc([N+](=O)[O-])o3)cc2)CC1	?	11µM*	-3%	-5%
O=C(Cn1cc(C(F)(F)F)ccc1=O)N/N=C/c1ccccc1O	-25%	16µM*	-1%	145%
O=[N+]([O-])c1ccc(O)c(/C=N/Nc2ccccn2)c1	5µM*	1.8µM*	-8%	-23%
CC(=O)Nc1ccc(/C=C2\C=Cc3ccccc32)cc1	-22%	-14%	·	·
O=C(N/N=C/c1cc(Br)ccc1O)c1cccc(N2CCCC2=O)c1	?	7.9µM*	?	-54%
CCOc1ccc2nc(NC(=O)Nc3ccccc3)sc2c1	-12%	-11%	0%	-28%
CCCn1c(/C=N/Nc2nc3ccccc3[nH]2)nc2ccccc21	?	10µM*	-19%	-43%
C=CCN1C(=O)C(CC(=O)Nc2ccc(OCCC)cc2)N(CCCN2CCN(Cc3ccccc3)CC2)C1=S (stereo not drawn)	11µM*	?	?	196%
C=C(C)COc1ccc(-c2[nH]ncc2-c2ccc(OC)c(OC)c2)c(O)c1	10µM*	·	1%	-32%
CCOC(=O)N1CCC(NC(=O)Cn2cc3c(n2)CCCC3)CC1	-1%	-4%	?	2.8µM*
CC(Nc1cc(N2CCNCC2)ccc1[N+](=O)[O-])c1ccccc1 (stereo not drawn)	?	14µM*	5%	0%
Cn1cc([N+](=O)[O-])c(C(=O)Nc2nc(-c3ccc(Cl)cc3)cs2)n1	11µM*	·	-12%	35%
O=C(/C=C/c1ccco1)Nc1ccc(-c2nc3ccccc3[nH]2)cc1	?	?	-6%	35µM*
COc1cc(C(=O)Oc2ccccc2/C=N/NC(=O)c2ccc(Cl)cc2Cl)cc(OC)c1OC	?	·	0%	?
C=CCOc1ccc(/C=N\NC(N)=S)cc1	·	·	-1%	20%
CC(C)(C)c1ccc(C(=O)NNc2cc(N3CCOCC3)nc(N3CCOCC3)n2)cc1	-5%	1%	-13%	110%
CCOc1ccc2nc(SC3CC(=O)N(c4ccccc4)C3=O)sc2c1 (stereo not drawn)	·	·	1%	-20%
COC1C(O)C(OC2CC[C@]3(C=O)C4C(OC(C)=O)C[C@@]5(C)C(C6=CC(=O)OC6)CC[C@]5(O)C4CC[C@]3(O)C2)OC(C)C1OC(C)=O (stereo partly drawn)	-4%	-8%	·	·
COc1ccc(Cl)cc1C(=O)Nc1ccc(NC(C)=O)cc1	-13%	-20%	8%	-19%

Source: PubChem
